According to paper PMC11006913:
Where a chain is given by its changes, count along the chain named.

Key:
Experiment in all cases: PBM; 200 nM protein, PBS
Conditions in all cases: dsDNA, one strand shown
[1] = target: HOXB9 (Homo sapiens, UniProt P17482 171-250, T197M)
[2] = target: HOXC9 (Homo sapiens, UniProt P31274 178-260, K195R)
[3] = target: HOXA7 (Homo sapiens, UniProt P31268 116-202)
[4] = target: HOXC10 (Homo sapiens, UniProt Q9NYD6 254-340)
[5] = target: ALX4 (Homo sapiens, UniProt Q9H161 200-286)
[6] = target: T1, PAX4 (Homo sapiens, UniProt O43316 9-242, R200K)
T1 sequence: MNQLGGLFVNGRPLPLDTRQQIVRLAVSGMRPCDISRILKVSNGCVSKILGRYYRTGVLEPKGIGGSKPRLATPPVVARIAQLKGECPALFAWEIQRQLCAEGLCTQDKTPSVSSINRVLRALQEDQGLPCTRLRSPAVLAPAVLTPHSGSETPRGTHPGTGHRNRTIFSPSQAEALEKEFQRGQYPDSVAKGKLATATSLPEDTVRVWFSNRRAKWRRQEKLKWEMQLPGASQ

[7] = target: PRRX1 (Homo sapiens, UniProt P54821 80-166, F113S)
[8] = target: T2, PAX4 (Homo sapiens, UniProt O43316 9-242)
T2 sequence: T1 sequence with K192R

[9] = target: HOXB6 (Homo sapiens, UniProt P17509 132-218, K202E)
[10] = target: ALX4 (Homo sapiens, UniProt Q9H161 200-286, Q225E)
[11] = target: HOXA4 (Homo sapiens, UniProt Q00056 201-287, R217L)
[12] = target: HOXB4 (Homo sapiens, UniProt P17483 148-234, V174I)
[13] = target: ALX1 (Homo sapiens, UniProt Q15699 118-204, L144V)
[14] = target: ALX3 (Homo sapiens, UniProt O95076 139-225, N203Q)
[15] = target: HOXD13 (Homo sapiens, UniProt P35453 263-343, T313R)
[16] = target: T3, PAX4 (Homo sapiens, UniProt O43316 9-242, R200Q)
T3 sequence: T1 sequence with K192Q

[17] = target: SHOX (Homo sapiens, UniProt O15266 103-189, R173C)
[18] = target: HOXC9 (Homo sapiens, UniProt P31274 178-260, R193K)
[19] = target: ALX1 (Homo sapiens, UniProt Q15699 118-204, L144R)
[20] = target: T4, PAX4 (Homo sapiens, UniProt O43316 9-242, F177V)
T4 sequence: T1 sequence with F169V, K192R

[21] = target: HOXC10 (Homo sapiens, UniProt Q9NYD6 254-340, K271E)
[22] = target: ALX3 (Homo sapiens, UniProt O95076 139-225)
[23] = target: T5, PAX4 (Homo sapiens, UniProt O43316 9-242, F177Y)
T5 sequence: T1 sequence with F169Y, K192R

[24] = target: HESX1 (Homo sapiens, UniProt Q9UBX0 95-180, R109Q)
[25] = target: ALX3 (Homo sapiens, UniProt O95076 139-225, L168Q)
[26] = target: HESX1 (Homo sapiens, UniProt Q9UBX0 95-180, P111T)
[27] = target: HOXB9 (Homo sapiens, UniProt P17482 171-250, R186Q)
[28] = target: HOXC9 (Homo sapiens, UniProt P31274 178-260, R222W)
[29] = target: ALX3 (Homo sapiens, UniProt O95076 139-225, L168V)
[30] = target: HESX1 (Homo sapiens, UniProt Q9UBX0 95-180, F115L)
[31] = target: VAX1 (Homo sapiens, UniProt Q5SQQ9 86-172, T142I)
[32] = target: T6, PAX4 (Homo sapiens, UniProt O43316 9-242, R227W)
T6 sequence: T1 sequence with K192R, R219W

[33] = target: HOXA7 (Homo sapiens, UniProt P31268 116-202, W177C)
[34] = target: HOXA4 (Homo sapiens, UniProt Q00056 201-287, W262F)
[35] = target: ALX3 (Homo sapiens, UniProt O95076 139-225, N203S)
[36] = target: PRRX1 (Homo sapiens, UniProt P54821 80-166)
[37] = target: HOXB6 (Homo sapiens, UniProt P17509 132-218)
[38] = target: T7, VENTX (Homo sapiens, UniProt O95231 78-163, R121Q)
T7 sequence: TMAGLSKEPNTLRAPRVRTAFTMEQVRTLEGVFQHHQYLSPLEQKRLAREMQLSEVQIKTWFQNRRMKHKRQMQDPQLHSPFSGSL

[39] = target: T8, VENTX (Homo sapiens, UniProt O95231 78-163, Y115F)
T8 sequence: T7 sequence with Y38F, Q44R

[40] = target: HOXB9 (Homo sapiens, UniProt P17482 171-250)
[41] = target: HOXC9 (Homo sapiens, UniProt P31274 178-260)
[42] = target: T9, NKX2-6 (Homo sapiens, UniProt A6NCS4 118-204)
T9 sequence: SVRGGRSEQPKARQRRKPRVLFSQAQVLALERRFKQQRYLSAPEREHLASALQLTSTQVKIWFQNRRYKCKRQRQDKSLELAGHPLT

[43] = target: HOXD13 (Homo sapiens, UniProt P35453 263-343)
[44] = target: HOXD13 (Homo sapiens, UniProt P35453 263-343, T313A)
HOXD13 (Homo sapiens, UniProt P35453 263-343, T313A), sequence (P35453 263-343 T313A): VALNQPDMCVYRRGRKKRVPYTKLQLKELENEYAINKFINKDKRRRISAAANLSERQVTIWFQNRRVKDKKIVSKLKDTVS

HOXC9 (Homo sapiens, UniProt P31274 178-260, R222W), sequence (P31274 178-260 R222W): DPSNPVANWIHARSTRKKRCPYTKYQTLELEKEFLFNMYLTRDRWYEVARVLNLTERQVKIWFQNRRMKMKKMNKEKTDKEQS
HOXB6 (Homo sapiens, UniProt P17509 132-218), sequence (P17509 132-218): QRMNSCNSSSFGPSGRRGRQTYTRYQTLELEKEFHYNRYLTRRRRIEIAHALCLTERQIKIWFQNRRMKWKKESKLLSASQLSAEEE
HOXC9 (Homo sapiens, UniProt P31274 178-260, R193K), sequence (P31274 178-260 R193K): as the sequence (P31274 178-260 R222W) above, with R16K, W45R counted along it
HOXB9 (Homo sapiens, UniProt P17482 171-250, T197M), sequence (P17482 171-250 T197M): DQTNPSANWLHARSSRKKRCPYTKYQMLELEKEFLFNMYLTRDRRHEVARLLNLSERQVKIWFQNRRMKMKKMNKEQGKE
HOXC10 (Homo sapiens, UniProt Q9NYD6 254-340, K271E), sequence (Q9NYD6 254-340 K271E): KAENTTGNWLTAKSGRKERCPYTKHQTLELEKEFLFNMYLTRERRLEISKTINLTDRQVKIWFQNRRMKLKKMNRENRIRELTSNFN
HOXC9 (Homo sapiens, UniProt P31274 178-260, K195R), sequence (P31274 178-260 K195R): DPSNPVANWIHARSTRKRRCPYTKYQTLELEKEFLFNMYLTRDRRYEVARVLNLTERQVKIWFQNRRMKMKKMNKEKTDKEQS
HOXB6 (Homo sapiens, UniProt P17509 132-218, K202E), sequence (P17509 132-218 K202E): as the sequence (P17509 132-218) above, with K71E counted along it
HOXA7 (Homo sapiens, UniProt P31268 116-202, W177C), sequence (P31268 116-202 W177C): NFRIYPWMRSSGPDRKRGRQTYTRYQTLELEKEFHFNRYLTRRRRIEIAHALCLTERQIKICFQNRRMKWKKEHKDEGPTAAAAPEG
HOXD13 (Homo sapiens, UniProt P35453 263-343, T313R), sequence (P35453 263-343 T313R): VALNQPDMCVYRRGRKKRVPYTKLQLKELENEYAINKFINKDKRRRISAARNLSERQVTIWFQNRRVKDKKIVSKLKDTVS
HOXA7 (Homo sapiens, UniProt P31268 116-202), sequence (P31268 116-202): as the sequence (P31268 116-202 W177C) above, with C62W counted along it
HOXB9 (Homo sapiens, UniProt P17482 171-250, R186Q), sequence (P17482 171-250 R186Q): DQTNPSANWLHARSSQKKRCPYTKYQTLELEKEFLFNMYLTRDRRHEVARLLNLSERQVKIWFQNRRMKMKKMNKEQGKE
HOXB4, sequence (P17483 148-234 V174I): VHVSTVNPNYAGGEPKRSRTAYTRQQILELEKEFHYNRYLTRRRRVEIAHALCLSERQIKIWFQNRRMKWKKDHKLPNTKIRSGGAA
HOXD13 (Homo sapiens, UniProt P35453 263-343), sequence (P35453 263-343): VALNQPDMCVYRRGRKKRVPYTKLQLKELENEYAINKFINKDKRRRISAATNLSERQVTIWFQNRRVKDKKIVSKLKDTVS
HOXC10 (Homo sapiens, UniProt Q9NYD6 254-340), sequence (Q9NYD6 254-340): as the sequence (Q9NYD6 254-340 K271E) above, with E18K counted along it
HESX1 (Homo sapiens, UniProt Q9UBX0 95-180, P111T), sequence (Q9UBX0 95-180 P111T): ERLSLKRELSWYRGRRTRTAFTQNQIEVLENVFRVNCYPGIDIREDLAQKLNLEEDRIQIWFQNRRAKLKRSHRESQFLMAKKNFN
ALX1 (Homo sapiens, UniProt Q15699 118-204, L144V), sequence (Q15699 118-204 L144V): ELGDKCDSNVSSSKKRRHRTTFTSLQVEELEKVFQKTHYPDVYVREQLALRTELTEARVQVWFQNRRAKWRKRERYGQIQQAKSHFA
ALX3 (Homo sapiens, UniProt O95076 139-225, L168Q), sequence (O95076 139-225 L168Q): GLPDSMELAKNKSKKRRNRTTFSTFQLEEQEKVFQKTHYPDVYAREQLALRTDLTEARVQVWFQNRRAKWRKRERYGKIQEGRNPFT
PRRX1 (Homo sapiens, UniProt P54821 80-166), sequence (P54821 80-166): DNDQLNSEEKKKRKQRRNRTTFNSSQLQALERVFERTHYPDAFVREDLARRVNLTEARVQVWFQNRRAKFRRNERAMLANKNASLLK
HOXB9 (Homo sapiens, UniProt P17482 171-250), sequence (P17482 171-250): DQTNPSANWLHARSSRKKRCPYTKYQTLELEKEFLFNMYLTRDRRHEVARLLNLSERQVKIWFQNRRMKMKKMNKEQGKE
ALX4 (Homo sapiens, UniProt Q9H161 200-286), sequence (Q9H161 200-286): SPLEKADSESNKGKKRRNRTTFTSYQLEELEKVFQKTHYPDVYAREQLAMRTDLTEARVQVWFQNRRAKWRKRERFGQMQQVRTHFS
HESX1 (Homo sapiens, UniProt Q9UBX0 95-180, F115L), sequence (Q9UBX0 95-180 F115L): as the sequence (Q9UBX0 95-180 P111T) above, with T17P, F21L counted along it
PRRX1 (Homo sapiens, UniProt P54821 80-166, F113S), sequence (P54821 80-166 F113S): as the sequence (P54821 80-166) above, with F34S counted along it
HESX1 (Homo sapiens, UniProt Q9UBX0 95-180, R109Q), sequence (Q9UBX0 95-180 R109Q): as the sequence (Q9UBX0 95-180 P111T) above, with R15Q, T17P counted along it
HOXA4 (Homo sapiens, UniProt Q00056 201-287, R217L), sequence (Q00056 201-287 R217L): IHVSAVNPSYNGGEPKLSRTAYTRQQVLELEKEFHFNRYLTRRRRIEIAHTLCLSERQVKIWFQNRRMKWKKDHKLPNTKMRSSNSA
HOXA4 (Homo sapiens, UniProt Q00056 201-287, W262F), sequence (Q00056 201-287 W262F): as the sequence (Q00056 201-287 R217L) above, with L17R, W62F counted along it
ALX4 (Homo sapiens, UniProt Q9H161 200-286, Q225E), sequence (Q9H161 200-286 Q225E): as the sequence (Q9H161 200-286) above, with Q26E counted along it
ALX3 (Homo sapiens, UniProt O95076 139-225, N203Q), sequence (O95076 139-225 N203Q): as the sequence (O95076 139-225 L168Q) above, with Q30L, N65Q counted along it
HOXC9 (Homo sapiens, UniProt P31274 178-260), sequence (P31274 178-260): as the sequence (P31274 178-260 R222W) above, with W45R counted along it
ALX1 (Homo sapiens, UniProt Q15699 118-204, L144R), sequence (Q15699 118-204 L144R): as the sequence (Q15699 118-204 L144V) above, with V27R counted along it
ALX3 (Homo sapiens, UniProt O95076 139-225), sequence (O95076 139-225): as the sequence (O95076 139-225 L168Q) above, with Q30L counted along it
ALX3 (Homo sapiens, UniProt O95076 139-225, L168V), sequence (O95076 139-225 L168V): as the sequence (O95076 139-225 L168Q) above, with Q30V counted along it
SHOX, sequence (O15266 103-189 R173C): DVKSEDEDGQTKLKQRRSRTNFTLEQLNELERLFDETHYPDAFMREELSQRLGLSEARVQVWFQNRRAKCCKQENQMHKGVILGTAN
VAX1, sequence (Q5SQQ9 86-172 T142I): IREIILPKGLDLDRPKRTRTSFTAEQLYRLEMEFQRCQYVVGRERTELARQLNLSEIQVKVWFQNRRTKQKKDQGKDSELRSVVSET
ALX3 (Homo sapiens, UniProt O95076 139-225, N203S), sequence (O95076 139-225 N203S): as the sequence (O95076 139-225 L168Q) above, with Q30L, N65S counted along it

ATTAATAA
binding signal [1]: 10.1 upbm affinity estimate (log intensity, higher = more binding, comparable within an allelic series) | binding signal [2]: 12.6 upbm affinity estimate (log intensity, higher = more binding, comparable within an allelic series) | binding signal [3]: 11.2 upbm affinity estimate (log intensity, higher = more binding, comparable within an allelic series) | binding signal [4]: 12.2 upbm affinity estimate (log intensity, higher = more binding, comparable within an allelic series) | binding signal [5]: 13.5 upbm affinity estimate (log intensity, higher = more binding, comparable within an allelic series) | binding signal [6]: 11.7 upbm affinity estimate (log intensity, higher = more binding, comparable within an allelic series) | binding signal [7]: 11.2 upbm affinity estimate (log intensity, higher = more binding, comparable within an allelic series) | binding signal [8]: 12.1 upbm affinity estimate (log intensity, higher = more binding, comparable within an allelic series) | binding signal [9]: 10.1 upbm affinity estimate (log intensity, higher = more binding, comparable within an allelic series) | binding signal [10]: 12.8 upbm affinity estimate (log intensity, higher = more binding, comparable within an allelic series) | binding signal [11]: 12 upbm affinity estimate (log intensity, higher = more binding, comparable within an allelic series) | binding signal [12]: 13.6 upbm affinity estimate (log intensity, higher = more binding, comparable within an allelic series) | binding signal [13]: 11.4 upbm affinity estimate (log intensity, higher = more binding, comparable within an allelic series) | binding signal [14]: 8.66 upbm affinity estimate (log intensity, higher = more binding, comparable within an allelic series) | binding signal [15]: 10.8 upbm affinity estimate (log intensity, higher = more binding, comparable within an allelic series) | binding signal [16]: 11.9 upbm affinity estimate (log intensity, higher = more binding, comparable within an allelic series) | binding signal [17]: 9.26 upbm affinity estimate (log intensity, higher = more binding, comparable within an allelic series) | binding signal [18]: 12.5 upbm affinity estimate (log intensity, higher = more binding, comparable within an allelic series) | binding signal [19]: 11.2 upbm affinity estimate (log intensity, higher = more binding, comparable within an allelic series) | binding signal [20]: 10.7 upbm affinity estimate (log intensity, higher = more binding, comparable within an allelic series) | binding signal [21]: 11.8 upbm affinity estimate (log intensity, higher = more binding, comparable within an allelic series) | binding signal [22]: 12.2 upbm affinity estimate (log intensity, higher = more binding, comparable within an allelic series) | binding signal [23]: 11 upbm affinity estimate (log intensity, higher = more binding, comparable within an allelic series) | binding signal [24]: 8.97 upbm affinity estimate (log intensity, higher = more binding, comparable within an allelic series) | binding signal [25]: 10.2 upbm affinity estimate (log intensity, higher = more binding, comparable within an allelic series) | binding signal [26]: 10.2 upbm affinity estimate (log intensity, higher = more binding, comparable within an allelic series) | binding signal [27]: 11.4 upbm affinity estimate (log intensity, higher = more binding, comparable within an allelic series) | binding signal [28]: 11.2 upbm affinity estimate (log intensity, higher = more binding, comparable within an allelic series) | binding signal [29]: 9.99 upbm affinity estimate (log intensity, higher = more binding, comparable within an allelic series) | binding signal [30]: 8.16 upbm affinity estimate (log intensity, higher = more binding, comparable within an allelic series) | binding signal [31]: 12.3 upbm affinity estimate (log intensity, higher = more binding, comparable within an allelic series) | binding signal [32]: 11 upbm affinity estimate (log intensity, higher = more binding, comparable within an allelic series) | binding signal [33]: 9.01 upbm affinity estimate (log intensity, higher = more binding, comparable within an allelic series) | binding signal [34]: 11.4 upbm affinity estimate (log intensity, higher = more binding, comparable within an allelic series) | binding signal [35]: 8.71 upbm affinity estimate (log intensity, higher = more binding, comparable within an allelic series) | binding signal [36]: 13.2 upbm affinity estimate (log intensity, higher = more binding, comparable within an allelic series) | binding signal [37]: 11.7 upbm affinity estimate (log intensity, higher = more binding, comparable within an allelic series)

CCCGATTA
binding signal [38]: 10.4 upbm affinity estimate (log intensity, higher = more binding, comparable within an allelic series) | binding signal [39]: 10.6 upbm affinity estimate (log intensity, higher = more binding, comparable within an allelic series)

GCTATTAA
binding signal [1]: 10 upbm affinity estimate (log intensity, higher = more binding, comparable within an allelic series) | binding signal [2]: 12.7 upbm affinity estimate (log intensity, higher = more binding, comparable within an allelic series) | binding signal [3]: 11.4 upbm affinity estimate (log intensity, higher = more binding, comparable within an allelic series) | binding signal [9]: 9.98 upbm affinity estimate (log intensity, higher = more binding, comparable within an allelic series) | binding signal [40]: 12 upbm affinity estimate (log intensity, higher = more binding, comparable within an allelic series) | binding signal [41]: 12.8 upbm affinity estimate (log intensity, higher = more binding, comparable within an allelic series) | binding signal [15]: 10.7 upbm affinity estimate (log intensity, higher = more binding, comparable within an allelic series) | binding signal [42]: 11.8 upbm affinity estimate (log intensity, higher = more binding, comparable within an allelic series) | binding signal [18]: 12.7 upbm affinity estimate (log intensity, higher = more binding, comparable within an allelic series) | binding signal [43]: 11.8 upbm affinity estimate (log intensity, higher = more binding, comparable within an allelic series) | binding signal [21]: 11.8 upbm affinity estimate (log intensity, higher = more binding, comparable within an allelic series) | binding signal [44]: 11.5 upbm affinity estimate (log intensity, higher = more binding, comparable within an allelic series) | binding signal [27]: 11.8 upbm affinity estimate (log intensity, higher = more binding, comparable within an allelic series) | binding signal [28]: 10.9 upbm affinity estimate (log intensity, higher = more binding, comparable within an allelic series) | binding signal [33]: 8.84 upbm affinity estimate (log intensity, higher = more binding, comparable within an allelic series) | binding signal [37]: 11.8 upbm affinity estimate (log intensity, higher = more binding, comparable within an allelic series)
